Screens from PubChem BioAssay.
NPSR antag: neuropeptide S receptor (human) antagonism, cAMP. CHO-NPSR cells, cAMP TR-FRET, antagonist mode. Potency, µM (doses to about 38.3 µM), for the others: top-dose activity change, negative = inhibition, hits mostly inhibitors. 220,000 tested, 1% active. AID 1461; further: potency means the concentration at half of the fitted maximal effect; nearly all actives have a fitted effect of over 50% in size
Target sequence (Q6W5P4 whole entry, looked up): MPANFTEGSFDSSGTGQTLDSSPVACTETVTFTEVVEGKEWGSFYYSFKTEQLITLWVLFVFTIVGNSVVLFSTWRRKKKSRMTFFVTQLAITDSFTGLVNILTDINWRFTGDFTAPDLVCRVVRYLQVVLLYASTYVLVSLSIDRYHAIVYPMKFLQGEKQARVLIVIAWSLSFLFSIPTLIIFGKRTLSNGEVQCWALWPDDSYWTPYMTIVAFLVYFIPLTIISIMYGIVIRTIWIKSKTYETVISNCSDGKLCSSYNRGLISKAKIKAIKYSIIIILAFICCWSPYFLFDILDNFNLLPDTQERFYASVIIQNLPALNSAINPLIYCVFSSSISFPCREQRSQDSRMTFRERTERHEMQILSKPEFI
HPGD inh: inhibitors of human 15-hydroxyprostaglandin dehydrogenase (HPGD); Potency, µM, without a hit: at the highest dose activity change, negative = inhibition, most hits filed as inhibitors; 150,000 tested, 4.3% active; purified HPGD, NADH fluorescence kinetic, PGE2 substrate; P15428; active means well fitted inhibition curve with a large enough effect, not every such curve was filed as active; inconclusive means small, poorly fitted or top-dose-only effect, or another doubt; inactive means no such curve, though single readings can be large or run the other way; further: potency means the concentration at half of the fitted maximal effect
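NADH formation kinetics: reaction with 30 uM PGE2 and 1 mM NAD+ (final), 20 nM enzyme, Tris-HCl pH 8 with Tween 20, after 15 min compound preincubation at room temperature. Fluorescence change, last versus first of five reads.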
ALDH1A1 inh: inhibitors of human aldehyde dehydrogenase 1A1; P00352; Potency, µM (highest dose often 75.3 µM), inactives show at the highest dose activity, negative = inhibition, actives largely listed as inhibitors; Purified ALDH1A1, NADH fluorescence, propionaldehyde substrate; AID 1030; 220,000 tested, 7.3% active; active means well fitted inhibition curve with a large enough effect, not every such curve was filed as active; inconclusive means small, poorly fitted or top-dose-only effect, or another doubt; inactive means no such curve, though single readings can be large or run the other way;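 further: potency means the concentration at half of the fitted maximal effect; plate controls were no enzyme wells and a reference inhibitor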
IMPase Li inh: cell-permeable IMPase inhibitors with lithium potentiation. CHO-M1 cells, IP1 TR-FRET (IP-One), carbachol + lithium. Potency, µM (doses to about 59.4 µM), without a hit: top-dose activity, negative = IMPase inhibition, usual class: inhibitors. 210,000 tested, 0.35% active. AID 1457;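 further: IP1 builds up when IMPase is blocked and the TR-FRET signal falls; potency means the concentration at half of the fitted maximal effect; plate controls were basal vehicle for no effect and high inhibitor control for full effect; nearly all actives have a fitted effect of over 50% in size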
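Test compounds were applied to CHO-M1 cells previously cultured for 16–30 h at 2000 per well. A small lithium amount accompanied them; after 30 min at 37C, IP1 was quantified by TR-FRET.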
IMPase inh: cell-permeable inhibitors of inositol monophosphatase (IMPase); P97697; CHO-M1 cells, IP1 accumulation, HTRF TR-FRET ratio; inhibition (IP1 accumulation), % at 46.1 µM; 120,000 tested, under 10 active; active means well fitted curve in the direction sought with a large enough effect in the signal ratio, not every such curve was filed as active; inconclusive means small, poorly fitted or top-dose-only effect, or a change in a side signal; inactive means no such curve, though single readings can be large or run the other way; the % refers to the signal ratio;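 further: cells stimulated with carbachol in lithium chloride buffer; plate controls were DMSO basal wells for no effect and reference inhibitor wells for full effect; higher means more IMPase inhibition seen as more IP1 and lower FRET ratio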
Target sequence (P97697 whole entry, looked up): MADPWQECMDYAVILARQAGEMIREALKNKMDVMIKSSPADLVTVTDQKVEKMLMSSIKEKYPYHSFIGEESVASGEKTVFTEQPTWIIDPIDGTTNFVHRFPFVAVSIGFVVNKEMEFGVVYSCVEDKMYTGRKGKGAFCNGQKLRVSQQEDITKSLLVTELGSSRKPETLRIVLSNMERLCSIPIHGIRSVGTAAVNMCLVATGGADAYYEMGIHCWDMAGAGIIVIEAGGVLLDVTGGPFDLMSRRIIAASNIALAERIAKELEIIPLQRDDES
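CHO-M1 cells (CHO stably expressing M1 receptor), compound up to 46 uM final, stimulated with carbachol (50 uM as added) in buffer with 50mM LiCl, pH 7.4, 30 min at 37C. Cytosolic IP1 read by TR-FRET; AC50 from Hill fits.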
ALOX12 inhib: 12-hLO (ALOX12) enzyme inhibition | P18054 | purified 12-hLO, xylenol orange hydroperoxide absorbance | Potency, µM (series often up to 57.1 µM), for the others: top-dose activity change, negative = inhibition, most hits filed as inhibitors | 150,000 tested, 0.12% active | AID 1452; further: potency means the concentration at half of the fitted maximal effect; nearly all actives have a fitted effect of over 55% in size
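Purified human 12hLO (150 nM final) was preincubated with compounds for 15 min at room temperature in 25 mM Hepes pH 7.0, 0.01% Triton X-100, then reacted with 40 uM arachidonic acid for 30 min. Hydroperoxide was detected with ferrous iron/xylenol orange.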
* marks the source's active call; other numbers are inactive results; [ ] = dose if it differs, or a comment. The list is not random: actives were taken first. Their share in the collection is about 8.9%. Unless noted, the call rests on the fitted dose curve; in most records, active means well fitted curve in the direction sought with a large enough effect; inconclusive means small, poorly fitted or top-dose-only effect, or another doubt; inactive means no such curve, though single readings can be large; an effect the other way counts as inactive or inconclusive. Unless noted, on the % scale 0 is the no-effect control and ±100 the full control effect.

How did FC(F)(F)c1cc(CN2CC[C@@]3(CCCNC3)C2)cc(C(F)(F)F)c1 do in these assays?
HPGD inh: -3%; ALDH1A1 inh: 1%; IMPase Li inh: 23%; ALOX12 inhib: -2%

How did O=C(c1cccc([N+](=O)[O-])c1)N1CCCC(C(=O)N2CCCCC2)C1 (stereo unspecified) do in these assays?
NPSR antag: 9%

How did Cc1cccc(C(=O)N2CCCCCC2)c1 do in these assays?
NPSR antag: 1%[46.1 µM]; HPGD inh: 5µM*; ALDH1A1 inh: 13%; IMPase Li inh: 27%[38.3 µM]; IMPase inh: 2; ALOX12 inhib: 3%

Results for CCOC(=O)C1=C(C)NC(C)=C(C(=O)OCC)C1c1cc2ccc(C)cc2[nH]c1=O ?
NPSR antag: -6%[46.1 µM]; HPGD inh: -12%; ALDH1A1 inh: inconclusive; IMPase Li inh: -2%[38.3 µM]; IMPase inh: -2; ALOX12 inhib: inconclusive

How did COCCn1c(SCc2nc3ccccc3c(=O)[nH]2)nnc1-c1ccncc1 do in these assays?
NPSR antag: -6%[46.1 µM]; HPGD inh: -14%; ALDH1A1 inh: 2%; IMPase Li inh: -2%; IMPase inh: -13; ALOX12 inhib: 1%

What do the screens show for `Cc1ccc(-c2csc(NC(=S)NC(=O)/C=C/c3ccco3)n2)cc1`?
NPSR antag: 10µM*; HPGD inh: -11%; ALDH1A1 inh: 2%; IMPase Li inh: 11%[38.3 µM]; IMPase inh: 4; ALOX12 inhib: -6%

What do the screens show for `COCCn1c(C)cc(C2=NNC(=NC3CC3)SC2)c1C`?
NPSR antag: -16%; ALDH1A1 inh: -3%; IMPase Li inh: 4%

Results for Oc1ccc(/C=N/n2cnn(Cc3ccccc3Cl)c2=S)c(O)c1 ?
NPSR antag: -8%; HPGD inh: 20µM*; ALDH1A1 inh: 20µM*; IMPase Li inh: 2%; ALOX12 inhib: -2%

Results for O=C(NCc1ccccc1)c1ccc(Cl)nc1 ?
NPSR antag: -5%; ALDH1A1 inh: -2%; IMPase Li inh: 4%

How did CN(C(=S)Nc1ccc(Oc2ccccc2)cc1)c1ccc(O)cc1 do in these assays?
NPSR antag: -13%; HPGD inh: inconclusive; ALDH1A1 inh: 2.2µM*; IMPase Li inh: 31%; ALOX12 inhib: -16%

What do the screens show for `CCN(CC)CC(=O)c1ccc(-c2ccccc2)cc1`?
NPSR antag: -9%[46.1 µM]; HPGD inh: -26%; ALDH1A1 inh: inconclusive; IMPase Li inh: 21%[38.3 µM]; IMPase inh: -2; ALOX12 inhib: -5%

How did COc1ccc(OC)c(C2CC(=O)N3CN(c4ccc(C)c(Cl)c4)CSC3=C2C#N)c1 (stereo unspecified) do in these assays?
NPSR antag: -7%[46.1 µM]; HPGD inh: inconclusive; ALDH1A1 inh: 7.9µM*; IMPase Li inh: 12%[38.3 µM]; IMPase inh: -11; ALOX12 inhib: -7%

How did N#Cc1c(/N=C/c2ccco2)sc2c1CCCCC2 do in these assays?
NPSR antag: -23%[46.1 µM]; HPGD inh: -28%; ALDH1A1 inh: 14µM*; IMPase Li inh: -3%[38.3 µM]; IMPase inh: -3; ALOX12 inhib: -12%

What do the screens show for `Cc1ccccc1NC(=O)CNc1ccc(Cl)c(C(F)(F)F)c1`?
NPSR antag: 4%[46.1 µM]; ALDH1A1 inh: inconclusive; IMPase inh: -2; ALOX12 inhib: 0%

Results for CC(=O)c1cccc(NC(=O)c2ccc(NS(C)(=O)=O)cc2)c1 ?
NPSR antag: 6%; HPGD inh: 13µM*; ALDH1A1 inh: 10%; IMPase Li inh: 17%; IMPase inh: 11; ALOX12 inhib: -6%

Results for CCC(=O)c1ccc(N2CCCC2)c(F)c1 ?
NPSR antag: 7%[46.1 µM]; HPGD inh: -22%; ALDH1A1 inh: -4%; IMPase Li inh: 2%; ALOX12 inhib: -10%

What do the screens show for `COc1ccc(CNC(=O)CCc2nc(-c3ccccc3F)no2)c(OC)c1`?
NPSR antag: 4%[46.1 µM]; HPGD inh: -10%; ALDH1A1 inh: 10µM*; IMPase Li inh: 8%[38.3 µM]; IMPase inh: 6; ALOX12 inhib: 4%

Results for O=C1c2cccnc2C(Nc2ccc(Cl)cc2)N1Cc1cccs1 (stereo unspecified) ?
NPSR antag: -14%; ALDH1A1 inh: 4.5µM*; IMPase Li inh: 9%

What do the screens show for `CC1CCc2sc(NC(=S)NC(=O)c3ccccc3)c(C#N)c2C1` (stereo unspecified)?
NPSR antag: -8%; HPGD inh: -24%; ALDH1A1 inh: 10µM*; IMPase Li inh: 1%; ALOX12 inhib: 1%

What do the screens show for `Cc1nn(-c2ccccc2)c2c1/C(=N/O)CC(C)(C)C2`?
NPSR antag: -11%[46.1 µM]; HPGD inh: 1%; ALDH1A1 inh: -4%; IMPase Li inh: 4%[38.3 µM]; IMPase inh: 8; ALOX12 inhib: -4%

What do the screens show for `Cc1ccc(-c2csc(Nc3ccc(S(N)(=O)=O)cc3)n2)o1`?
NPSR antag: -12%; ALDH1A1 inh: 2.2µM*; IMPase Li inh: 10%

What do the screens show for `CCc1ccc2c(CN3CCN(S(=O)(=O)c4ccc5c(c4)OCCO5)CC3)cc(=O)oc2c1`?
NPSR antag: -22%[46.1 µM]; HPGD inh: -14%; ALDH1A1 inh: inconclusive; IMPase Li inh: 0%[38.3 µM]; IMPase inh: 8; ALOX12 inhib: -7%

What do the screens show for `CO/N=C/C(C(C)=O)C(=O)Nc1ccc(Cl)cc1Cl` (stereo unspecified)?
NPSR antag: -1%; ALDH1A1 inh: inconclusive; IMPase Li inh: 16%

What do the screens show for `CCn1c(SCC(=O)C(C)(C)C)nnc1-c1ccccn1`?
NPSR antag: -8%[46.1 µM]; HPGD inh: -15%; ALDH1A1 inh: 7.1µM*; IMPase Li inh: 20%[38.3 µM]; IMPase inh: -5; ALOX12 inhib: 0%

Results for Cc1nn(Cc2cccc(C(=O)N3CCCC(C)C3)c2)c(C)c1[N+](=O)[O-] (stereo unspecified) ?
NPSR antag: 8%; HPGD inh: 14µM*; ALDH1A1 inh: inconclusive; IMPase Li inh: 12%; ALOX12 inhib: 2%

How did COc1ccc(/C=N/NC(=O)c2cccc(NC(=O)c3ccccc3Cl)c2)c(OC)c1 do in these assays?
NPSR antag: -1%; ALDH1A1 inh: inconclusive; IMPase Li inh: 8%

What do the screens show for `CN1CCN(C(=O)C2=C[C@@H](c3ccc(Br)cc3)C[C@@H](OCc3ccc(CO)cc3)O2)CC1`?
NPSR antag: 15%; ALDH1A1 inh: -3%; IMPase Li inh: 6%

Results for CCN(CC(=O)NCCc1ccc(F)cc1)Cc1nc2ccccc2c(=O)[nH]1 ?
NPSR antag: 4%

What do the screens show for `Cc1ccc(-c2csc3nc(C(C)C)oc(=O)c23)c(C)c1`?
NPSR antag: 13%; ALDH1A1 inh: -14%

What do the screens show for `CCC(=O)c1ccccc1OCCCN1C(=O)NC(C)(C)C1=O`?
NPSR antag: -4%[46.1 µM]; HPGD inh: -11%; ALDH1A1 inh: 10µM*; IMPase Li inh: 3%[38.3 µM]; IMPase inh: 4; ALOX12 inhib: 0%
